40 compounds from PubChem BioAssay AID602258 (National Center for Advancing Translational Sciences (NCATS), 2012) can be followed below.

Records with an inconclusive call do not appear. Where a call stands in place of a potency, no number is given. Active and inactive are the calls of the source. The call rests on the fitted dose curve; in most records, active means well fitted activation curve with a large enough effect; inconclusive means small, poorly fitted or top-dose-only effect; inactive means no such curve, though single readings can be large or run the other way.

The assay deals with Relaxin receptor 2 (Homo sapiens) (UniProt Q8WXD0). Kind of assay: qHTS Assay for Agonists of the Relaxin Receptor RXFP1: RXFP2 SAR. The following applies: HEK293 RXFP2 cAMP TR-FRET agonist, 30 min; series mostly up to 78.1 µM. The text has this: The relaxin hormone is involved in the variety of biological functions in normal tissues and diseases. The role of relaxin is well-established in female reproduction and parturition, mammary gland and endometrial development, maintenance of myometrial quiescence during pregnancy. Relaxin signaling through its G protein-coupled receptor (GPCR) RXFP1 results in ECM remodeling through regulation of collagen deposition, cell invasiveness, proliferation and overall tissue homeostasis. […] Recombinant human relaxin (rhRlx) is currently being tested in clinical trials as a protective agent in congestive heart failure, in treating severe preeclampsia, and as an anti-fibrotic agent in systemic sclerosis. Upon relaxin binding RXFP1 activation leads to the activation of adenylate cyclase (AC) via Gs. cAMP will activate PKA, which phosphorylates many signaling proteins. Thus, detection of cAMP increase is an easy and reliable indication of relaxin receptor activation. To screen for agonists of the relaxin receptor, a HEK293T cell line stably transfected with RXFP1 was used. RXFP1 activation was assayed by changes in cAMP levels as detected with a time-resolved fluorescence energy transfer (TR-FRET) cAMP detection kit. This assay measures activation of a cell expressing RXFP2, another GPCR targeted by relaxin, to determine the selectivity of compounds for RXFP1. NIH Chemical Genomics Center [NCGC] NIH Molecular Libraries Probe Production Centers Network [MLPCN] MLPCN Grant: R03 MH085705-01A1 Assay Submitter (PI): Alexander Agoulnik
Chain of Relaxin receptor 2 (Homo sapiens) (Q8WXD0 whole entry, looked up): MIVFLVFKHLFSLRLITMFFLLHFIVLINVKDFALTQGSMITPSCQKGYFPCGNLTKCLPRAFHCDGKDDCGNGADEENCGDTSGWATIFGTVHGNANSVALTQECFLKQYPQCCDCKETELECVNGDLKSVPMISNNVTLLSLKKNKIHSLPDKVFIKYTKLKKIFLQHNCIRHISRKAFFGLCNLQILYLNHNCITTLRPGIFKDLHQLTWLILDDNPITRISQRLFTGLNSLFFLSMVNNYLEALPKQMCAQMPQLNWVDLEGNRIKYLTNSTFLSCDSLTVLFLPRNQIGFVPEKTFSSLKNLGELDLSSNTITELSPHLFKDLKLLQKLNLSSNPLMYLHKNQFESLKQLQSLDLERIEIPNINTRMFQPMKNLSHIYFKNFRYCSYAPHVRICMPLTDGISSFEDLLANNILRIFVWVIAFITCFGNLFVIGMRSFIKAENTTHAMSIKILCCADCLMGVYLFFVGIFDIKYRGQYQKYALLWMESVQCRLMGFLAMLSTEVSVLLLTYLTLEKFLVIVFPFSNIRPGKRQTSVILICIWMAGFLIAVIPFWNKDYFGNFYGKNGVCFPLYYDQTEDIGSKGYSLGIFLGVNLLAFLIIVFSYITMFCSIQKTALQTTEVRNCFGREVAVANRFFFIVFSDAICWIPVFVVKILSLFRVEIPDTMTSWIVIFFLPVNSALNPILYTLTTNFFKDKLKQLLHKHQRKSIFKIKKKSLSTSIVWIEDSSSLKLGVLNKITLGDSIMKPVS
This is a cell-based assay for cAMP second messenger response to screen for agonists of the RXFP2 receptor. The assay was conducted in the presence of a PDE4 inhibitor (Ro 20174). The cells were lysed and the cAMP levels were measured with a TR-FRET cAMP kit. Presence of cAMP in the cell lysate disrupts binding between the cryptate-labeled anti-cAMP and d2-labeled cAMP pair, leading to a decrease in the TR-FRET signal. Data were normalized to the controls for basal activity (buffer only) and 100% activity (29 nM porcine relaxin). The EC50 values were determined from concentration-response data modeled with the standard Hill equation 1536-well assay protocol for the HEK293 RXFP2 cAMP assay: (1) Add 3 ul HEK293 RXFP2 cell culture. 2000 cells/well in DMEM/F12, 10% FBS, 1x Pen/Strep (dispensed offline with MultiDrop Combi). (2) Incubate 16-24 hr at 37C, 5% CO2. (3) Add 1 ul 400uM Ro20174 in DPBS, 0.05% BSA, 0.005% Tween 20. (3) Add 23 nl compounds in DMSO solution. Final concentration was 0.5 - 58 uM. (4) Incubate 30 min at 37C, 5% CO2. (5) Add 1 ul cAMP-d2 in lysis buffer (HTRF cAMP HiRange kit, CisBio). (6) Add 1 ul anti-cAMP antibody-cryptate in lysis buffer (HTRF cAMP HiRange kit, CisBio). (7) Incubate 30 min at room temperature. (6) Detect the assay plate in a ViewLux plate reader (PerkinElmer) with Ex=320 nm, Em1=615 nm and Em2=665 nm. Keywords: relaxin, RXFP1, RXFP2, G-protein coupled receptor, cAMP, agonist, high throughput screening, MLSMR, MLSCN, NIH Roadmap, qHTS and NCGC
For orientation: Quantitative high-throughput screening tests each substance at several concentrations.
Consider `CCOc1ccccc1-c1nc2c(C(=O)Nc3cccc(S(=O)(=O)C(F)(F)F)c3)cccc2[nH]1`, for which the Potency entry was “inactive”.
Next, `CC(C)Oc1ccccc1C(=O)Nc1ccccc1C(=O)Nc1cccc(C(F)(F)F)c1`: “inactive”; `COc1cccc(NC(=O)c2ccccc2NC(=O)C2CCCCC2)c1`: “inactive”.
As to `COc1cccc(OC)c1C(=O)Nc1ccccc1C(=O)Nc1cccc(C(F)(F)F)c1`, the Potency entry was “inactive”.
With `COc1ccccc1C(=O)Nc1cccc(C(=O)Nc2cccc(C(F)(F)F)c2)c1`, the Potency entry was “inactive”.
Regarding `O=C(Cc1ccccc1)Nc1ccccc1C(=O)Nc1cccc(C(F)(F)F)c1`, the Potency result is “inactive”.
On to `O=C(Nc1cccc(-c2ccccc2C(F)(F)F)c1)c1ccccc1NC(=O)C1CCCCC1`, for which the Potency entry is “inactive”.
As for `CCOc1ccccc1S(=O)(=O)Nc1ccccc1C(=O)Nc1cccc(S(=O)(=O)C(F)(F)F)c1`, the Potency result was “inactive”.
For `CCCCC(=O)Nc1ccccc1C(=O)Nc1cccc(C(F)(F)F)c1`, the Potency result is “inactive”.
As to `Cc1ccccc1NC(=O)c1ccccc1NC(=O)C1CCCCC1`, the Potency result is “inactive”.
In the case of `COCCOc1ccccc1C(=O)Nc1ccccc1C(=O)Nc1cccc(C(F)(F)F)c1`, the Potency is 5.29 µM (active).
Next, `O=C(Nc1cccc(C(F)(F)F)c1)c1ccccc1NC(=O)C1CC1`: “inactive”; `COCCOc1ccccc1C(=O)Nc1cccc(C(F)(F)F)c1`: “inactive”.
Turning to `COc1ccccc1C(=O)Nc1ccc(C(=O)Nc2cccc(C(F)(F)F)c2)cc1`, the Potency result is “inactive”.
In the case of `O=C(Nc1cccc(C(F)(F)F)c1)c1ccccc1NC(=O)C1CCCCCC1`, the Potency entry is “inactive”.
As to `CCOc1ccccc1C(=O)Nc1ccncc1C(=O)Nc1cccc(S(=O)(=O)C(F)(F)F)c1`, the Potency was 9.4 µM (active).
Regarding `O=C(Nc1cccc(-c2ccccc2)c1)c1ccccc1NC(=O)C1CCCCC1`, the Potency entry is “inactive”.
As for `CCSc1ccccc1C(=O)Nc1ccccc1C(=O)Nc1cccc(S(=O)(=O)C(F)(F)F)c1`, the Potency result is “inactive”.
Regarding `COc1ccccc1C(=O)N(C)c1ccccc1C(=O)N(C)c1cccc(C(F)(F)F)c1`, the Potency entry is “inactive”.
Next, `CCC(CC)C(=O)Nc1ccccc1C(=O)Nc1cccc(C(F)(F)F)c1`: “inactive”; `O=C(Nc1ccc(C(F)(F)F)cc1)c1ccccc1NC(=O)C1CCCCC1`: “inactive”; `Cc1ccccc1C(=O)Nc1ccccc1C(=O)Nc1cccc(C(F)(F)F)c1`: “inactive”.
Consider `CCOc1ccccc1C(=O)Nc1cnccc1C(=O)Nc1cccc(S(=O)(=O)C(F)(F)F)c1`, for which the Potency result was “inactive”.
On to `COc1cccc(C(=O)Nc2ccccc2C(=O)Nc2cccc(C(F)(F)F)c2)c1`, for which the Potency entry is “inactive”.
With `CN(C)CCOc1ccccc1C(=O)Nc1ccccc1C(=O)Nc1cccc(C(F)(F)F)c1`, the Potency entry was “inactive”.
For `CCOc1ccccc1C(=O)Nc1ccccc1C(=O)Nc1cccc(C(F)(F)F)c1`, the Potency is 9.4 µM (active).
With `O=C(Nc1cccc(C(F)(F)F)c1)c1ccccc1NC(=O)C1CCCC1`, the Potency entry was “inactive”.
Turning to `O=C(NCc1ccco1)c1ccccc1NC(=O)c1ccccc1NC(=O)C1CCCCC1`, the Potency entry is “inactive”.
Consider `O=C(Nc1cccc(-c2cccc(C(F)(F)F)c2)c1)c1ccccc1NC(=O)C1CCCCC1`, for which the Potency result is “inactive”.
Regarding `CSc1cccc(NC(=O)c2ccccc2NC(=O)C2CCCCC2)c1`, the Potency result is “inactive”.
As for `COc1ccccc1C(=O)N(C)c1ccccc1C(=O)Nc1cccc(C(F)(F)F)c1`, the Potency result was “inactive”.
Take `O=C(NCc1cccc(C(F)(F)F)c1)c1ccccc1NC(=O)C1CCCCC1`: the Potency entry was “inactive”.
As for `CCCCOc1ccccc1C(=O)Nc1ccccc1C(=O)Nc1cccc(S(=O)(=O)C(F)(F)F)c1`, the Potency entry was “inactive”.
Consider `O=C(Nc1ccccc1)c1ccccc1NC(=O)C1CCCCC1`, for which the Potency entry was “inactive”.
The same measure for `COc1ccccc1CNc1ccccc1C(=O)Nc1cccc(C(F)(F)F)c1`: “inactive”; for `COc1ccccc1C(=O)Nc1ccccc1C(=O)Nc1cccc(C(F)(F)F)c1`: 5.93 µM (active); for `CCOc1ccccc1C(=O)NCCC(=O)Nc1cccc(S(=O)(=O)C(F)(F)F)c1`: “inactive”.
Turning to `O=C(Nc1cccc(SC(F)(F)F)c1)c1ccccc1NC(=O)C1CCCCC1`, the Potency entry was “inactive”.
On to `COc1ccccc1C(=O)Nc1ccccc1C(=O)Nc1cccc(S(=O)(=O)C(F)(F)F)c1`, for which the Potency result was “inactive”.
Take `COCCNc1ccccc1C(=O)Nc1cccc(C(F)(F)F)c1`: the Potency result is “inactive”.
